Results filed as inconclusive are left out. Activity calls are given as the source filed them. Calls come from the whole dose curve; as a rule, active = well fitted curve in the direction sought with a large enough effect; inconclusive = small, poorly fitted or top-dose-only effect, or another doubt; inactive = no such curve, though single readings can be large; an effect the other way counts as inactive or inconclusive.
Assays:
[1] = SW1088 Cancer Cell Toxicity qHTS against the NCATS CANVASS Library (AID 1347350); conditions: SW1088 viability, CellTiter-Glo luminescence, 72 h; at 38.3 µM (top of the series); note: nearly all actives have a fitted effect of over 75% in size
Procedure, shortened: (§1)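 Viability read-out: CellTiter-Glo luminescence after 72 h compound exposure at 37 °C/5% CO2. Cells plated at 1000/well, 4 h pre-incubation; 11-point titration. Bortezomib served as control.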

[2] = U-118MG Cancer Cell Toxicity qHTS against the NCATS CANVASS Library (AID 1347351)
Procedure, shortened: as §1

[3] = COV-362 Cancer Cell Toxicity qHTS against the NCATS CANVASS Library (AID 1347352)
Procedure, shortened: (§2)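 Toxicity was measured as CellTiter-Glo luminescence after 72 h exposure to an 11-point compound series. Compound was added to 1000 cells/well 4 h after seeding.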

[4] = A2780 Cisplatin Sensitive Ovarian Cancer Cell Toxicity qHTS against the NCATS CANVASS Library (AID 1347353); conditions: A2780 ovarian cancer viability, ATPLite luminescence, 72 h; at 46.1 µM (top of the series); note: nearly all actives have a fitted effect of over 60% in size
Procedure, shortened: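 Cisplatin-sensitive A2780 ovarian cells (750/well) received compound in 11 concentrations, and were incubated 72 h at 37 °C. ATP content was measured by ATPLite luminescence; bortezomib served as control.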

[5] = UWB1.289-WTBRCA1 Cancer Cell Toxicity qHTS against the NCATS CANVASS Library (AID 1347354); conditions: UWB1.289-WTBRCA1 viability, CellTiter-Glo luminescence, 72 h; at 38.3 µM (top of the series)
Procedure, shortened: as §2

[6] = HEK-293 Cancer Cell Toxicity qHTS against the NCATS CANVASS Library (AID 1347355); conditions: HEK-293 viability, CellTiter-Glo luminescence, 72 h; at 46.1 µM (top of the series); note: nearly all actives have a fitted effect of over 65% in size
Procedure, shortened: as §2

[7] = HPAF-II 24hr Apoptosis Induction qHTS against the NCATS CANVASS Library (AID 1347356)
Procedure, shortened: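 Caspase-Glo 3/7 luminescence, read after 15 min room-temperature development, measures apoptosis in HPAF-II cells treated 24 h at 37 degrees C with an 11-point concentration series; 500 cells/well; doxorubicin control.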

[8] = HEK293 18hr Apoptosis Induction qHTS against the NCATS CANVASS Library (AID 1347357)
Procedure, shortened: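 Natural products applied to HEK293 for 18 hr; Caspase-Glo 3/7 readout.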

[9] = HPAF-II 12hr Apoptosis Induction qHTS against the NCATS CANVASS Library (AID 1347358)
Procedure, shortened: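 Caspase-3/7 activation by DEVD-substrate luminescence (Caspase-Glo 3/7, 15 min, room temperature) after a 12-hour compound exposure in 11 concentrations, of HPAF-II pancreatic cells seeded at 500/well in DMEM with 10% FBS.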

[10] = HEK293 24hr Apoptosis Induction qHTS against the NCATS CANVASS Library (AID 1347359)
Procedure, shortened: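 HEK293 cells, 500 per well, exposed to an 11-point compound series for 24 hours at 37 degrees C. Caspase 3/7 activity read by Caspase-Glo luminescence (DEVD substrate) after 15 min at room temperature.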

[11] = HPAF-II 18hr Apoptosis Induction qHTS against the NCATS CANVASS Library (AID 1347360)
Procedure, shortened: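 Luminescent DEVD-substrate signal, proportional to caspase activity, is measured in HPAF-II cells after 18-hour treatment across a concentration series; doxorubicin serves as control.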

[12] = HEK293 12hr Apoptosis Induction qHTS against the NCATS CANVASS Library (AID 1347361)
Procedure, shortened: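 Luminescent caspase-3/7 signal, proportional to enzyme activity, was recorded from HEK293 cultures in DMEM + 10% FBS treated for 12 hours with titrated natural products (11 points). Doxorubicin (0.1nM - 4uM) served as control.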

[13] = system: NAD(P)H diaphorase (Clostridium kluyveri); test: Diaphorse counterscreen qHTS: Assay Interference Panel against the NCATS CANVASS Library (AID 1347362)
Procedure, shortened: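 Clostridium kluyveri diaphorase in PBS + 0.01% Tween-20 preincubated 15 min with compounds. Resazurin and NADH then added for 5 min at room temperature in the dark; resorufin fluorescence read (ex 525, em 598).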

[14] = biological target: Luciferin 4-monooxygenase (Photinus pyralis) (UniProt P08659); test: Firefly luciferase counterscreen qHTS: Assay Interference Panel against the NCATS CANVASS Library (AID 1347363)
Procedure, shortened: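 Purified P. pyralis luciferase (0.04 ug/mL, 4x reagent) added to Tris-acetate buffer with 0.013 mM D-luciferin, 0.013 mM ATP and 13.3 mM Mg-acetate; compounds preincubated 15 min, then luminescence read after 5 min, RT.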

[15] = KB-8-5-11 Cancer Cell Toxicity qHTS against the NCATS CANVASS Library (AID 1347364); conditions: KB-8-5-11 MDR cells viability, CellTiter-Glo, 72 h; at 46.1 µM (top of the series); note: nearly all actives have a fitted effect of over 75% in size
Procedure, shortened: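 Viability read as CellTiter-Glo luminescence after 72 h at 37 °C, 5% CO2. 11-point compound series on 500 KB-8-5-11 cells/well in DMEM/10% FBS. Follow-up plating included 1 uM tariquidar in the medium.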

[16] = KB-3-1 Cancer Cell Toxicity qHTS against the NCATS CANVASS Library (AID 1347366); conditions: KB-3-1 viability, CellTiter-Glo luminescence, 72 h; at 46.1 µM (top of the series); note: nearly all actives have a fitted effect of over 75% in size
Procedure, shortened: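 Cytotoxicity toward KB-3-1 cells (500/well, DMEM + 10% FBS) was scored by CellTiter-Glo luminescence following 72 hr exposure at 37C, with bortezomib titrated as control.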

[17] = qHTS for ATAD5 Agonist screened against the NCATS CANVASS Library (AID 1347367);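 note: luciferase reporter driven by ATAD5 which rises upon DNA damage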
Procedure, shortened: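 Genotoxicity was scored as increased ATAD5-luciferase luminescence in HEK293T after 16hr of exposure, with cell viability measured by fluorescence beforehand in the same well.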

[18] = MCF7 Cancer Cell Toxicity qHTS against the NCATS CANVASS Library (AID 1347369); conditions: MCF7 viability, ATP luminescence (CellTiter-Glo), 72 h; at 46 µM (top of the series)
Procedure, shortened: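 This 72 hr qHTS scored MCF7 viability by CellTiterGlo luminescence, with 500 cells/well; bortezomib titration ran as control.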

[19] = qHTS for ATAD5 Antagonist screened against the NCATS CANVASS Library (AID 1347370);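 note: HEK293T cells carrying an ATAD5 luciferase reporter co-treated with 10 µM 5-fluorouridine; nearly all actives have a fitted effect of over 65% in size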
Procedure, shortened: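 Compounds (11-point) co-dosed with 10 µM 5-FUrd for 16 h at 37 °C onto HEK293T-ATAD5 luciferase reporter cells. Viability measured by CellTiter-Fluor fluorescence, then ATAD5 reporter signal by luminescence.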

[20] = J3T Cancer Cell Toxicity qHTS against the NCATS CANVASS Library (AID 1347371);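 note: J3T is a canine glioma cancer cell line seeded at 500 cells per well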
Procedure, shortened: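 Cytotoxicity read as CellTiterGlo ATP luminescence after 72 h incubation (37C, 5% CO2) of J3T canine glioma cells (500/well) with an 11-point compound series.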

Measured: outcome

Luciferin 4-monooxygenase (Photinus pyralis), sequence (P08659 whole entry, looked up): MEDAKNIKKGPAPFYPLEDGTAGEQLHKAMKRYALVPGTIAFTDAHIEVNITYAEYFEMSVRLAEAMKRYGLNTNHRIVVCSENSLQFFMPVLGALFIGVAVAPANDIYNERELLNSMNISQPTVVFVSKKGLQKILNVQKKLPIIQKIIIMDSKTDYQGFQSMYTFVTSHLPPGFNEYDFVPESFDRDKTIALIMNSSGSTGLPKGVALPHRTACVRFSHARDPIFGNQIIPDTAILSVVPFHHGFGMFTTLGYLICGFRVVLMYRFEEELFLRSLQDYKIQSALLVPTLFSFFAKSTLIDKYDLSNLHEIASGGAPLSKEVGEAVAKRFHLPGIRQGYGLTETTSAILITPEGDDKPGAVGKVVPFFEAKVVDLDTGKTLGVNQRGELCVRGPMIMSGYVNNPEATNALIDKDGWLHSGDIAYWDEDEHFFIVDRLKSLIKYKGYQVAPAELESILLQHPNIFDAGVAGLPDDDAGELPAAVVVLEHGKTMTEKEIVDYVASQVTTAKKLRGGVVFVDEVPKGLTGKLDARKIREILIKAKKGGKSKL

CN1CCC[C@@H]1c1cccnc1
inactive: all assays above

Source: PubChem BioAssay (NCATS)
